In article PMC12136788 one finds binding signal data, which are given here for 14 molecules.

Positions count from the first letter of the chain named. Over roughly 24,000 sequences, “enrichment r” has its median near 0.99; the highest 2% begin near 3.7. Many of the other results were omitted from the sample, so the highest values are more common in it than they were.

T1: UNK ZnF1-3 (human, UniProt Q9C0B0 31-174)
T1 sequence: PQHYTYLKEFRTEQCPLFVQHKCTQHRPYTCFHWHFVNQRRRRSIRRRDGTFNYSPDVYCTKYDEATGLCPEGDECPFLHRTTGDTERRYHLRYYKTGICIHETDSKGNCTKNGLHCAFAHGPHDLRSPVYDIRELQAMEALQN

B1: 30669026_30669146_122_CDS_ENSG00000108666_ENST00000577809|human|control|control (ssRNA)
RNA: GGGAGUUCUACAGUCCGACGAUCGCGAUAGCUGUAAAGACAGUAGUGGCUGCUGGACGGCGGCUCGAGUCUCCGCUCCUCGGCUGAGCCUCCCUCUUCGCUGCUCUCUAGUUCCUUUUCAUCUCCAUCCAUCGACUCCUGCAACAACAGAGGAUUGAGCAUCA
B2: 23382874_23385586_565_CDS_ENSMUSG00000026158_ENSMUST00000027343|mouse|control|control (ssRNA)
RNA: GGGAGUUCUACAGUCCGACGAUCUUCUCUCAGGGGGAAAAGCCAUUGGAUGUACGUGUGGUUGUGCUCCAGCUUCUCGUAGUCCCCUUUCCACUUAUUUAGAACCUCUUCAAUGUAAACACCAUCCGGCUUAAAUGGAAUUUUCAACAGAGGAUUGAGCAUCA
B3: chr1:39494447:39494448:+_ENSG00000168653_ENST00000372967|hu_mus|hu_hu_hu_mus_False|58_68 (ssRNA)
RNA: GGGAGUUCUACAGUCCGACGAUCGCACCGAGCGGCGUUCUUAUAGGGCUGUUCUGCGCUUAGGAACGUCAACCAUCGAUCUAUGUUGAUGCCCAGCUUUUUCUGUAUGUCAAGGAAAGGCAUGGCUCUGCAGUGCCCUUGUCACAACAGAGGAUUGAGCAUCA
B4: chr3:179287964:179287965:+_ENSG00000136518_ENST00000429709|hu_hu|hu_hu_hu_mus_True|38_38 (ssRNA)
RNA: GGGAGUUCUACAGUCCGACGAUCCUUGAGUGGUGAGAUGGCCUCCAUGUUCUCCCUGGGCACGCGGAGGGCAUUGGUGUCUAUGUAGUAGGUGGGCCCGCCUUGUUUGCCUUUGUCACCAUCAAUCUCCAUCAUUGUACUUCCCAACAGAGGAUUGAGCAUCA
B5: chr1:58468927:58468928:-_ENSMUSG00000026034_ENSMUST00000148330|mus_mus|mus_mus_mus_hu_False|18_88 (ssRNA)
RNA: GGGAGUUCUACAGUCCGACGAUCAAUUACUGAAAAAGAUGUUCAUUUAUUUGGUUUUGUACUUAAUGAACCAAAUUACCCAAACAAAAUAAACAUGGCAAUAUAAAAAUGUUAAGAAAAUAACUUACUGUACAAAAUAACUUACAACAGAGGAUUGAGCAUCA
B6: chr1:58468927:58468928:-_ENSMUSG00000026034_ENSMUST00000148330|mus_hu|FALSE|FALSE (ssRNA)
RNA: GGGAGUUCUACAGUCCGACGAUCAAUUACUGAAAAAGAUGUUCAUUACCUUAGCUAUGUACUUAAUGAACCAAAUUACCCAAACAAAAUAAACAUGGCAAUAUAAAAAUGUUAAGAAUUUACAAAGCUGUACAAAAUAACUUACAACAGAGGAUUGAGCAUCA
B7: chr1:185277986:185277987:-_ENSG00000116679_ENST00000392007|hu_mus|FALSE|FALSE (ssRNA)
RNA: GGGAGUUCUACAGUCCGACGAUCCUGCUUGACUCGGUCCAUCUUCAGCUUCUUGGCUGCAGAAUAAACAUCUUUUACUAAUUCCUUAUCAGCUUUCAACUGAGCCGUGUAUGCAUAAUUCAGCAAGACUUCAACAGCUUCUGGCAACAGAGGAUUGAGCAUCA
B8: chr11:57926588:57926589:+_ENSMUSG00000020515_ENSMUST00000020822|mus_hu|FALSE|FALSE (ssRNA)
RNA: GGGAGUUCUACAGUCCGACGAUCGUCAAUCCCUUCCUCUUCAUGCUUCUGAAACUGUAGUCCUGAGUUAGCAAGGAGAUCUAUGGAAUCCUGGGAGUACAUGUCCUCUGUAAGGUUAAAUUUGAAAUUGAACUGCCAAGUAUUCAACAGAGGAUUGAGCAUCA
B9: chr13:100194382:100194383:-_ENSMUSG00000052727_ENSMUST00000064762|mus_hu|FALSE|FALSE (ssRNA)
RNA: GGGAGUUCUACAGUCCGACGAUCUCCUGUAAAUGAAAACAUUUGUUAAAAAGUUCAUCUAUGAAAAGUUCUCACAUAUCUUAAAAAAAAAAUUCUUCUGUACACUUGUUCCCAUAAUUAUGUUGAAAUUAAUGGAAAAUUUAACAACAGAGGAUUGAGCAUCA
B10: chr4:54876292:54876293:-_ENSG00000109220_ENST00000263921|perfect_dup|motif|central (ssRNA)
RNA: GGGAGUUCUACAGUCCGACGAUCCUAUAAAUAAAGUAAAUGCUAAUCUGGUCGAAAAAUCGGUGUCUUUGGUAAAAAUUCGGUGAGGAUGACAUAUUCCAUCAUGUUAUUCGUUUCACAUUUCCUUUUGCUCAGUCUCCAAUGCAACAGAGGAUUGAGCAUCA
B11: chr13:100194382:100194383:-_ENSMUSG00000052727_ENSMUST00000064762|mus_mus|FALSE|FALSE (ssRNA)
RNA: GGGAGUUCUACAGUCCGACGAUCUCCUGUAAAUGAAAACAUUUGUUAAAAAGUUCAUCUAUGAAAAGUUCUCGAGUAGCUAAAAAAAAAAAAAAAAAAAAAAAAAAUCUUCUGUACAUGUGUUCCCAUGUGUUGAAAUUAAUGCAACAGAGGAUUGAGCAUCA
B12: chr15:80390846:80390847:+_ENSG00000086666_ENST00000559775|hu_hu|FALSE|FALSE (ssRNA)
RNA: GGGAGUUCUACAGUCCGACGAUCCUGUCCUGUAUCUUGAGACAGACAUUAGCUUUCUGCCUUCCCUAUUCUCAUAAGCAGCUACUUAAAAGUUUUGAAUUUUAUGCAAGAAAACAUUUUAAAGCCUUCUGUGUUUUACUGCAGCAACAGAGGAUUGAGCAUCA
B13: chr13:100194382:100194383:-_ENSMUSG00000052727_ENSMUST00000064762|mus_mus|motif|central (ssRNA)
RNA: B11 RNA with U80G, A81G
B14: 53612100_53613521_5214_CDS_ENSG00000086758_ENST00000262854|human|control|control (ssRNA)
RNA: GGGAGUUCUACAGUCCGACGAUCAGAGCGAUCAUCAAACCAGCGCCAGUUGUUGCUGUUGGAUUGCAGGUACUUAGUCAUCUGGGCUCUCCUUUUUGAGGAGAUGGCUGUCUUUUCAUAGAAAUCAAUCAGGAGCAACACUGGCAACAGAGGAUUGAGCAUCA

The assay addresses T1, UNK ZnF1-3. The experiment in a line: nsRBNS (natural sequence RNA bind-n-seq); RBNS binding buffer (assumed for nsRBNS): 25 mM Tris pH 7.5, 150 mM KCl, 3 mM MgCl2, 0.01% Triton X-100, 500 ug/ml BSA, 20 U/ml SUPERase-In, 4 C; UNK is unkempt and MSI1 is Musashi-1; names of the RNAs are library labels; protein concentration not given here; high values mean tight binding.
On to B1, for which the binding signal amounted to 0.51 enrichment R.

B2: the binding signal worked out at 0.65 enrichment R.

Consider B3, for which the binding signal turned out to be 0.515 enrichment R.

The molecule B4 came in with a binding signal of 0.571 enrichment R.

The molecule B5 had a binding signal of 6.29 enrichment R.

B6 displayed a binding signal of 1.24 enrichment R.

B7 yielded a binding signal of 0.806 enrichment R.

In turn, B8 gave a binding signal of 1.01 enrichment R.

In turn, B9 gave a binding signal of 1.06 enrichment R.

On to B10, for which the binding signal amounted to 1.46 enrichment R.

With B11, the binding signal worked out at 5.73 enrichment R.

For B12, the binding signal turned out to be 0.755 enrichment R.

Molecule B13 registered a binding signal of 5.84 enrichment R.

For the molecule B14, the binding signal stood at 1.05 enrichment R.
